Compound activity: PubChem BioAssay, National Center for Advancing Translational Sciences (NCATS)
JMJD2A Tudor inh – JMJD2A Tudor domain (human) inhibition; O75164; AlphaScreen JMJD2A-Tudor / H3K4me3 peptide binding; Potency, µM (doses to about 114 µM), without a hit: at the top dose activity change, negative = inhibition, hits mostly inhibitors; 390,000 compounds, 4.4% hits; also: potency is read from the fitted curve at half-maximal effect; % is scaled to controls: 0 for no effect and ±100 for the full control effect; nearly all actives have a fitted effect of over 50% in size
G9a block – inhibitors of human histone lysine methyltransferase G9a. Potency, µM (series often up to 102 µM), inactives show at the highest dose activity, negative = inhibition, usual class: inhibitors. Q96KQ7. AID 504332. 350,000 compounds, 8.8% hits. G9a H3K9 monomethylation, AlphaScreen, 2 h; also: potency is read from the fitted curve at half-maximal effect; % is scaled to controls: 0 for no effect and ±100 for the full control effect; nearly all actives have a fitted effect of over 75% in size
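Chemiluminescent proximity detection of H3K9 monomethylation, read after 10 min bead incubation in the dark. Reaction: 20 nM G9a, 500 nM biotin-H3K9 peptide, 20 uM SAM cofactor, 2 h, room temperature, following 15 min enzyme-compound preincubation.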
BAZ2B inh – BAZ2B (human) inhibition | 360,000 compounds, 4.4% hits | Q9UIF8 | Potency, µM (titrated, usually from 114 µM), for inactives: top-dose activity change, negative = inhibition, most hits filed as inhibitors | AlphaScreen BAZ2B-H3K14Ac peptide displacement; also: potency is read from the fitted curve at half-maximal effect; % is scaled to controls: 0 for no effect and ±100 for the full control effect; nearly all actives have a fitted effect of over 60% in size
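In this displacement format the biotinylated H3(5-23) peptide acetylated at Lys14 serves as ligand at 50 nM, with BAZ2B at 50 nM in PBS pH 7.4 containing 0.01% Tween-20. Donor and acceptor beads are 10 ug/mL final.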
PI5P4K alpha inh – inhibitors of human PI5P4K alpha. P48426. PI5P4Kalpha enzyme, ADP-Glo luminescence, 60 min; active compounds read low. max response, %. 330,000 compounds, 1.2% hits; active = max response of -50% or lower; inconclusive = between -30% and -50%; inactive = -30% or higher; also: value at the top dose of about 77 µM; % is scaled to controls: 0 for no effect and ±100 for the full control effect
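Reactions run in 0.038 M HEPES pH 7.4, 0.28 mM EGTA, 0.1% CHAPS and 5% DMSO, with PI5P4Kalpha, substrate, compound and 5 microM ATP final, one hour at room temperature. Readout is ADP-Glo luminescence.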
PLK1 PBD inh – PLK1 (human) polo-box domain binding inhibition; Potency, µM, inactives show max response, negative = inhibition, hits mostly inhibitors; P53350; 360,000 compounds, 2.8% hits; Plk1 PBD binding of FITC phosphopeptide, fluorescence polarization; also: potency is read from the fitted curve at half-maximal effect; series mostly up to about 57 µM; % is scaled to controls: 0 for no effect and ±100 for the full control effect; nearly all actives have a fitted effect of over 65% in size
HP1b binding inh – HP1-beta chromodomain-methylated histone interaction inhibition. 390,000 compounds, 0.56% hits. AlphaScreen HP1-beta / biotin-H3K9me3 peptide binding. Potency, µM (top dose mostly 114 µM), without a hit: top-dose activity change, negative = inhibition, hits mostly inhibitors. P83916. AID 540317; also: potency is read from the fitted curve at half-maximal effect; nearly all actives have a fitted effect of over 70% in size
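AlphaScreen: HP1-beta (50 nM) preformed 30 min with biotin-H3(1-18)K9me3 peptide (50 nM) in PBS pH 7.4, 0.01% Tween-20. Compound added for 30 min at RT, then streptavidin donor/nickel chelate acceptor beads (10 ug/mL) for 30 min.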
* marks the source's active call; other numbers are inactive results; ? = inconclusive; . = not tested or not shown; [ ] = remark or other dose. In the library only some 12% were active in any assay of this set; here they are far more common. Unless noted, calls follow the shape of the dose curve; as a rule, active = well fitted curve in the direction sought with a large enough effect; inconclusive = small, poorly fitted or top-dose-only effect, or another doubt; inactive = no such curve, though single readings can be large; an effect the other way counts as inactive or inconclusive.

SMILES	JMJD2A Tudor inh	G9a block	BAZ2B inh	PI5P4K alpha inh	PLK1 PBD inh	HP1b binding inh
CC(C)c1ccc2oc(-c3ccc(NC(=O)c4cc5ccccc5o4)cc3)nc2c1	9.2%	3.6%[59 µM]	5.9%	.	.	35.5%
C/C=C(\C)CN1CCN(c2ccccc2F)CC1	3.16µM*	?	?	.	-7.2%	?
CCN1C(=O)CC(=O)N(CC)C1=S	.	.	.	-55.0*	?	.
Cc1ccc2c(c1Cl)NC(C(=O)O)C1CC(Sc3ccccc3[N+](=O)[O-])C(Cl)C21 (stereo unspecified)	56.2µM*	.	14.1µM*	?	26.7µM*	?
CCOC(=O)c1cnc(N2CC2)nc1N	-20.7%	.	.	-0.2	-1.8%	13.1%[57 µM]
O=C(O)CC(O)(CC(=O)O)C(=O)O	79.4µM*	-3.3%[2.33 µM]	.	0.4	-0.6%	6.0%
CCOC(=O)[C@]12Cc3c(cc(OC)c(OC)c3OC)[C@H]1N(C(C)C)C(=O)c1cc(OC)ccc12	.	.	.	-0.6	?	.
COc1ccc(CNC(=O)Cn2c(=O)oc3cc(S(=O)(=O)N4CCCC4)ccc32)cc1	-3.4%	-18.7%[59 µM]	-23.7%	-1.9	-8.9%	33.9%
COc1ccc(CCN)cc1OC	-10.2%	49.4%[59 µM]	-11.1%	0.8	-5.4%	28.7%
CN1[C@@H]2CC[C@H]1CC(OC1c3ccccc3CCc3ccccc31)C2 (stereo partly specified)	79.4µM*	-6.7%[5.15 µM]	-25.5%	7.7	2.3%	-13.0%
Cc1cccn2c(=O)c(C=Nc3ccccc3)c(NCc3ccco3)nc12	-23.6%	50.1µM*	?	.	-7.8%	34.5%
CC(=O)N1N=C(c2cccnc2)CC1c1ccccc1O (stereo unspecified)	-11.2%	4.0%	-2.5%	0.4	-10.6%	9.5%
CCCCCCCCCC(CC)c1ccc(S(=O)(=O)O)cc1 (stereo unspecified)	.	11.0%[59 µM]	.	.	.	.
Oc1cccc2nc3ccccc3nc12	?	28.2µM*	?	-0.7	-3.7%	-29.0%
COc1ccc(OC)c(CNCCc2ccc(OC)c(OC)c2)c1	17.8µM*	.	?	1.9	-13.2%	-32.8%
Cc1nc(C(=O)O)nn1-c1ccc([N+](=O)[O-])cc1	4.7%	50.1µM*	?	-2.7	4.0%	19.3%
CCc1ccccc1N1C(=O)/C(=C/c2ccc(N3CCN(C)CC3)o2)C(=O)NC1=S	56.2µM*	?	?	?	85.3%	?
CC[N+](C)(C)c1cccc(O)c1	-0.7%	-11.8%[59 µM]	5.0%	-2.9	2.9%	35.6%
O=[N+]([O-])OC1CO[C@H]2C(O[N+](=O)[O-])COC12 (stereo partly specified)	.	-38.8%[2.33 µM]	.	.	.	.
COc1ccc(CCNC(=O)CCn2c(=O)c3ccccc3n(Cc3ccc(Cl)cc3)c2=O)cc1OC	1.4%	4.6%[59 µM]	8.5%	.	.	57.5%
COc1ccccc1N1CCN(CCc2c[nH]c3cc4c(cc23)OCO4)CC1	25.1µM*	.	.	-14.3	3.6%	?
COc1ccc2c3c([nH]c2c1)C(C)NCC3 (stereo unspecified)	50.1µM*	-25.3%[12.7 µM]	?	-17.8	-8.6%	-12.8%
CNS(=O)(=O)c1ccc(N=Cc2c(O)n(-c3cccc(C)c3)c(=O)[nH]c2=O)cc1	-20.3%	?	-2.9%	-8.4	?	-11.7%
COc1cc(OC)c(OC)cc1CNCCc1ccc(OC)c(OC)c1	3.16µM*	?	?	.	-0.9%	?
O=C(O)c1cccc2c1NC(c1cccc([N+](=O)[O-])c1)C1CC(Sc3ccccc3[N+](=O)[O-])C(Cl)C21 (stereo unspecified)	22.4µM*	15.8µM*	22.4µM*	-22.8	13.4µM*	?
CNC(C)Cc1ccccc1OC (stereo unspecified)	.	6.3%[59 µM]	.	.	.	.
CC(=O)OC1C[C@@]2(C)C(c3ccoc3)C[C@H]3O[C@@]32[C@@]2(C)C(=O)C(O)=C3C(C)(C)C(=O)C=C[C@]3(C)C12 (stereo partly specified)	.	-42.0%[2.33 µM]	.	.	.	.
C/C(Cl)=C/CC1(CN2CCCC2=O)C(=O)NC(=O)NC1=O	10.5%	?	43.4%	-3.1	1.2%	30.5%
CN1CN(c2ccccc2)C2(CCN(CCCSc3ccccc3NC(=O)/C=C/c3ccccc3)CC2)C1=O	39.8µM*	.	.	-6.5	1.1%	?
